High-throughput results: PubChem, Center for Chemical Genomics, University of Michigan
Rows were chosen to be rich in hits. Some 0.86% of all compounds tested hit in one or more screens of this group.
TAR Tat displ = HIV-1 TAR-Tat binding disruption. HIV-1 TAR RNA, Tat peptide displacement FRET; active compounds read high. z-score (concentration not given with the values). 100,000 compounds, 0.6% hits; active means z-score of 3 or more in at least 2 runs
CDC25B CDK2 inh = human CDC25B-CDK2/CyclinA binding inhibition | 94,000 compounds, 0.72% hits | HTRF CDC25B-CDK2/CyclinA binding, anti-His/anti-Flag; active compounds read high | z-score (test concentration not listed) | P30305+P24941; in the data active means z-score above about 3.2
Numbers without * were called inactive; . = no result given.

SMILES | TAR Tat displ | CDC25B CDK2 inh
C=CCN1C(=O)C2(c3ccccc31)c1c(oc3ccc(C)cc3c1=O)C(=O)N2CCO (stereo not drawn) | 1.61 | -2.08
Cc1nn2c(=O)cc(COc3cccc(C)c3C)nc2s1 | -0.75 | -1.02
CC1O[P+]2(OC1C)OC(C)C(C)O2 (stereo not drawn) | . | 5.15*
COc1ccc(OC)c(CN2CCN(Cc3ccc4c(c3)OCO4)CC2)c1 | 0.34 | -0.45
CC1(C)N=C(N)N=C(N)N1c1c(Cl)cccc1Cl | . | 7.93*
O=c1cc(CSc2nc3ccccc3[nH]2)nc2sc(-c3cccs3)nn12 | 0.82 | 0.61
C(=C\c1ccc2c(c1)OCO2)/C1=NN(c2ccccc2)C(c2ccc3c(c2)OCO3)C1 (stereo not drawn) | 0.32 | 15.6*
COc1nc2ccc(C)cc2cc1-c1noc(-c2cccnc2)n1 | 3.63* | -13.3
CCOC(=O)N1CCN(c2c(N(CC)CCN(C)C)c(=O)c2=O)CC1 | 0.17 | -1.05
O=C(NCC1COc2ccccc2O1)Nc1ccc(Cl)cc1 (stereo not drawn) | . | -0.86
Fc1ccc(NCc2ccncc2)cc1 | 1.05 | 15.4*
O=C(Nc1ccc2oc(-c3ccc(F)cc3)nc2c1)c1ccc([N+](=O)[O-])o1 | 2.36 | 0.59
Cc1cc2c3c(C)n(C4CCCCC4)c(C)c3c(C)nn2c1 | . | 0.79
Cc1nc2cc(NCc3ccncc3)ccc2n1C | -0.77 | 13.9*
O=C1COc2cc(-c3c(N4CCN(C5CCCCC5)CC4)c(=O)c3=O)ccc2N1 | 0.16 | .
CN(C)S(=O)(=O)c1ccc(C(=O)Nc2sc3c(c2C(N)=O)CCCC3)cc1 | 3.39 | -2.28
CCOC(=O)CSc1nc2ccc(NC(=O)CC(C)C)cc2s1 | 0.07 | -0.73
Cc1cc2c(cc3c(SCC(=O)Nc4ccccc4F)nncn32)o1 | 0.66 | .
COc1ccc(C2Oc3ccccc3C3=C2C(c2cccs2)n2ncnc2N3)cc1OC (stereo not drawn) | . | -1.61
Cc1ccc(OCc2nc3ccc(C)cc3[nH]2)c(C)c1 | 2.08 | 2.12
Nc1nc(NCc2ccccc2)nc(Nc2ccccc2F)c1[N+](=O)[O-] | 0.23 | .
CCCCn1nc(NS(=O)(=O)c2ccc(C)cc2)c2cc3ccccc3nc21 | 1.51 | -3.55
Cc1occc1-c1nnc2sc(-c3ccc(-c4cccc(Cl)c4)o3)nn12 | 1.72 | -0.12
CC(C)(C)c1nnc2sc(/C=C/c3ccco3)nn12 | -2.21 | -1.53
O=C(CSc1ccc(Cl)cc1)OCc1cc(=O)n2nc(-c3cccs3)sc2n1 | -0.47 | .
SMILES | TAR Tat displ | CDC25B CDK2 inh
Cc1nnc2c(Nc3ccc(O)cc3)nc3ccccc3n12 | 7.22* | -1.6
COc1ccc(C2CC(=O)Nc3nc(N)[nH]c(=O)c32)cc1 (stereo not drawn) | 0.84 | 1.19
O=C(NC1CCCCCCC1)C1CCC(CNc2c(N3CCCCC3)c(=O)c2=O)CC1 (stereo not drawn) | . | -1.64
CCN(CC)c1ncnc2c1cnn2-c1ccc(C)cc1 | 0.55 | .
CC(CS(=O)(=O)c1ccc2c(c1)NC(=O)CS2)C(=O)NCc1ccco1 (stereo not drawn) | 5.27* | .
Cc1ccc2nc(SCc3ccccc3C)[nH]c2c1 | 1.95 | -1.06
COc1ccc(C2CC(=O)N3CN(c4ccc(N(C)C)cc4)CSC3=C2C#N)cc1 (stereo not drawn) | -0.01 | 5.46*
CCN(CC)CCOc1ccc2c(c1)C(=O)c1cc(OCCN(CC)CC)ccc1-2 | 0.27 | .
CCc1nnc(NC(=O)Nc2ccc(OC)cc2)s1 | . | -2.45
OCC1O[C@H]([S-])[C@@H](O)C(O)[C@@H]1O.[Au+] (stereo partly drawn) | . | 19.3*
O=C(Nc1nc(-c2ccccc2)cs1)c1c(-c2ccccc2)nc2n1CCS2(=O)=O | 0.32 | -8.32
Cc1ccc(-n2c(C)c3c(C)nn4cc(C)cc4c3c2C)cc1 | . | 0.82
CC(C)(C)C1(O)C(=O)Nc2ccccc21 (stereo not drawn) | 0.95 | 0.98
CC(C)C(=O)N(c1cc2sc(=O)oc2c2ccccc12)S(=O)(=O)c1cccs1 | 0.5 | 6.95*
COc1ccc(-c2c3c(=O)n(C)c(=O)n(C)c3c3n2-c2ccccc2NC3c2cc(O)ccc2O)cc1 (stereo not drawn) | 21.5* | -1.76
